Screens: PubChem, National Center for Advancing Translational Sciences (NCATS)
HEK293 tox: qHTS of GLP-1 Receptor Inverse Agonists: Cytotox Screen. Potency, µM (titrated, usually from 38.3 µM), for the others: top-dose activity change, negative = inhibition, most hits filed as inhibitors. 410,000 compounds, 0.13% hits. AID 624418, 2012. HEK293 cAMP-luciferase reporter cells, luminescence, 24 h;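 further: loss of luciferase light is scored as toxicity; on the % scale 0 is the no-effect control and ±100 the full control effect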
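Quantitative HTS format, 1536 wells, 200 cells/uL seeded. Compounds: 23 nL, 24 h, 37 °C. Detection: luciferase reagent, luminescence at 12 min RT; decreased signal taken as cytotoxic.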
GLP-1R inv ag: qHTS of GLP-1 Receptor Inverse Agonists (Inhibition Mode); Glucagon-like peptide 1 receptor (Homo sapiens), P43220; HEK293 GLP-1R CRE-luciferase, luminescence, 24 h; GLP-1R form is constitutively active; Potency, µM (highest dose often 38.3 µM), inactives show at the top dose activity change, negative = inhibition, actives largely listed as inhibitors; 410,000 compounds, 1.6% hits; further: on the % scale 0 is the no-effect control and ±100 the full control effect; nearly all actives have a fitted effect of over 55% in size
Target sequence (P43220 whole entry, looked up): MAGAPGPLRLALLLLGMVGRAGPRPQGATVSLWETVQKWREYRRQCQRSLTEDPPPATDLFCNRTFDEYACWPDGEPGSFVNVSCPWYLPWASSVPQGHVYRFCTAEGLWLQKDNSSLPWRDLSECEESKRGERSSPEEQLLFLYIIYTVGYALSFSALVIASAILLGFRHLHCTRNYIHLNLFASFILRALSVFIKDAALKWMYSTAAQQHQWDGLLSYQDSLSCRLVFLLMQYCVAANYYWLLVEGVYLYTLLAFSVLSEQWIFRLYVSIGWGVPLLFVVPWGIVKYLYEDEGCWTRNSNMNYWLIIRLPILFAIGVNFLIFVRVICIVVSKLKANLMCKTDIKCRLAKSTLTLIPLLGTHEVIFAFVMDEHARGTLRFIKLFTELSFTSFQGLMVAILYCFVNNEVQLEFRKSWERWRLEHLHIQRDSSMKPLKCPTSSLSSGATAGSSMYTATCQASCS
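qHTS in 1536-well format: reporter HEK293 cells expressing constitutive GLP-1R activity in DMEM + 10% Nu serum, 24 hr with compounds at 37 deg C, luminescence read after 12 min with detection reagent.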
GLP1R ag: qHTS of GLP-1 Receptor Agonists; Glucagon-like peptide 1 receptor (Homo sapiens), P43220; HEK293 GLP-1R CRE-luciferase, luminescence, 4-6 h; cells express a hypersensitive GLP-1R form; Potency, µM (highest dose often 45.6 µM), without a hit: at the highest dose activation, hits mostly activators; 380,000 compounds, 0.007% hits; AID 624172, 2012; further: % of control where 0% means no effect
BRCA1 expr act: qHTS Assay to Identify Small Molecule Activators of BRCA1 Expression. MCF7-BRCA1-FFLuc reporter, luminescence, 48 h; response scale: scaled: vehicle 0%, 10 µM genistein 100%. Potency, µM (series often up to 46.1 µM), for inactives: at the highest dose activation, actives largely listed as activators. 380,000 compounds, 1.1% hits; further: nearly all actives have a fitted effect of over 80% in size
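MCF7-BRCA1-FFLuc, 2000 cells/well; 2 h attach, 37 °C/5% CO2; compound 48 h; luciferase substrate 15 min; luminescence end-point. Norm. to genistein 10 microM max activation and DMSO; concentration-response curves fitted.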
a7 integrin act: qHTS for Activators of Integrin-Mediated Alleviation for Muscular Dystrophy; alpha7betagal myoblasts, beta-gal FDG fluorescence, 48 h; Potency, µM (highest dose often 38.3 µM), without a hit: top-dose activation, hits mostly activators; 350,000 compounds, 0.064% hits; AID 624291, 2012;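 further: 100% = response of the positive control SU9516; nearly all actives have a fitted effect of over 60% in size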
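Alpha7betagal+/- myoblasts (passage 13) were plated 16-24 hr, then exposed to compounds (1:260 dilution of DMSO stock) for 48 hours at 37C. After MPER lysis, β-galactosidase reporter activity was read as FDG fluorescence (ex 480/em 540) after 30 minutes.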
An asterisk follows results filed as active; ? = inconclusive; . = no result given; ! = not active in a repeat; [ ] = dose if it differs, or a comment. The list is not random: actives were taken first. Their share in the collection is about 2.7%. The call rests on the fitted dose curve; in most records, active means well fitted curve in the direction sought with a large enough effect; inconclusive means small, poorly fitted or top-dose-only effect, or another doubt; inactive means no such curve, though single readings can be large; an effect the other way counts as inactive or inconclusive. Potency means the concentration at half of the fitted maximal effect.

SMILES	HEK293 tox	GLP-1R inv ag	GLP1R ag	BRCA1 expr act	a7 integrin act
CC1(C)Cc2c(cnn2-c2ccccc2)-c2c1c1ccccc1n2CC(O)CBr (configuration not stated)	-28%	7.1µM*	-8%	-49%	-54%
CN(Cc1ccccc1)C(=O)Nc1ccc2c(c1)N(C)C(=O)c1ccccc1S2	0%	?	.	.	.
CCCn1c(NCc2cccc(OC)c2OC)nc2ccccc21	-23%	?	5%	45%	-11%
CC(C)(C)c1cc(Cl)ccc1OCCn1ccnc1	-13%	?	1%	5%	0%
CCOC(=O)c1nnc(-c2ccccc2)o1	-5%	-7%	0%	-5%	3%
O=C(c1cc(-c2ccccc2)on1)N1CCCCCC1	8%	-20%	8%	1.8µM*	19%
COc1ccc(NC(=O)/C=C/c2ccc(F)cc2)cn1	3%	10%	4%	96%	-8%
CCc1nc(SCc2ccc(Br)cc2)n[nH]1	5%	10%	5%	10µM*	0%
CCCCOc1ccc(C(=S)N2CCC(C(N)=O)CC2)cc1	3%	2%	26%	4µM*	?
CC(=O)Oc1c2occc2cc2ccc(=O)oc12	5%	14%	-5%	-31%	-8%
Cc1cc(C(=O)NNc2ccc(F)cc2)no1	?	5µM*	1%	-22%	4%
O=C(CCS(=O)(=O)c1cc(Br)cc2c1N(C(=O)C1CC1)CC2)N1CCN(c2cccc(C(F)(F)F)c2)CC1	14%	15%	.	.	.
Cc1ccc(CNC(=O)c2ccc(-c3nc(CN4CCc5ccccc54)c(C)o3)cc2)cc1	-7%	-25%	-7%	0%	.
COc1cc2nc(Cl)nc(NC3CCN(Cc4ccccc4)CC3)c2cc1OC	.	.	.	13%	.
Cc1ccc(OCC(=O)Nc2ccc(-c3nc4ccc(C)cc4o3)cc2)cc1	-3%	-1%	.	0.89µM*	.
Clc1ccccc1-c1nc(-c2ccncc2)no1	-5%	2%	22%	1.8µM*!	13%
CN(C)c1cccc(C(=O)NC2CCCCCC2)c1	-5%	?	7%	10µM*	-34%
Cc1ccc(CSc2ccc(-c3cccs3)nn2)cc1	1%	4%	-8%	?	2%
CS/C(N)=N/N=C/c1ccc([N+](=O)[O-])cc1	-6%	30%	6%	11µM*	30%
CCOc1ccc(NC(=O)CSc2ccc(-c3sc(-c4ccccc4)nc3C)nn2)cc1	-1%	25%	.	.	.
C=C1CC2(OC1=O)c1ccccc1CCc1ccccc12	10µM*	?	-17%	-115%	-53%
COC(=O)c1ccccc1-c1ccc(/C=N/Nc2nc(N3CCCC3)nc(N3CCCC3)n2)o1	?	10µM*	8%	-72%	-36%
CNC(=O)c1ccc2nc(-c3ccco3)c(-c3ccco3)nc2c1	.	.	.	-8%	.
COc1cccc(N/C=C/c2onc(C)c2[N+](=O)[O-])c1	7%	10%	-7%	4µM*	?
CC(C)C1C(=O)N(Cc2cn(Cc3ccco3)nn2)CCS(=O)(=O)N1Cc1ccc(-c2ccc(Cl)cc2)cc1 (configuration not stated)	?	4µM*	4%	-68%	-58%
SMILES	HEK293 tox	GLP-1R inv ag	GLP1R ag	BRCA1 expr act	a7 integrin act
Cc1ccc(NC(=O)Nc2ccon2)cc1	-4%	5%	-3%	?	30%
COc1ccc(NCc2cccn2-c2nnc(N3CCCCC3)s2)cc1OC	-8%	-17%	16%	1%	.
CC[n+]1c(-c2ccccc2)csc1Nc1c(C)n(C)n(-c2ccccc2)c1=O	3%	?	-3%	-4%	5%
Cc1cc(C)c(-c2csc(NC(=O)/C=C/c3cccs3)n2)c(C)c1	17%	3.2µM*	-19%	-12%	-11%
O=C(Nc1cccc(F)c1)Nc1ccc2c(c1)OCO2	-18%	?	2%	?	-9%
Cc1ccc(NC(=O)c2cc(S(=O)(=O)N3CCc4ccccc43)ccc2F)cc1Cl	0%	7%	.	.	.
O=c1[nH]c(SCc2ccc(F)cc2)nc2c1CCCC2	27%	13%	.	.	.
COc1ccc(CCOC(=O)c2ccc(NC(=O)CC#N)cc2)cc1	11%	4%	17%	0%	9%
O=C(NNc1ccccc1)/C(=C\c1cccnc1)NC(=O)c1ccccc1	0%	3.5µM*	8%	-1%	0%
CCn1cc(C(=O)NCCCN(CC(C)C)CC(C)C)c(=O)c2cc(S(=O)(=O)N3CCOCC3)ccc21	-6%	-1%	4%	-14%	18%
Cc1nn(-c2nc3ccccc3n2Cc2ccccc2)c2c1C(=O)CC(C)(C)C2	-14%	2.2µM*	-4%	-36%	-2%
CC1CCC(NC(=O)C2COc3ccccc3O2)CC1 (configuration not stated)	0%	-29%	9%	10µM*	2%
Cc1ccc(CSc2cn(CC(=O)N3CCCCC3)c3ccccc23)cc1	0%	10µM*	.	.	.
COc1ccc(C2C(C(=O)Nc3ccccc3)=C(C)Nc3nc(-c4ccc(Cl)cc4)nn32)cc1 (configuration not stated)	2%	?	.	.	.
COc1ccc2ccccc2c1-c1sc(Nc2ccccc2)n[n+]1-c1ccc(F)cc1	5µM*	?	-2%	-52%	-46%
CCn1c(O)c(N=NC(=S)NCC2CCCO2)c2ccccc21 (configuration not stated)	?	2.8µM*	7%	-38%	-70%
C/C(=N\NC(=O)c1cccc2ccccc12)c1ccccn1	?	?	2%	-12%	-54%
CN(C)c1ccc(/C=C/c2ccc3c4ccccc4ccc3[n+]2-c2ccccc2)cc1	7.9µM*	?	0%	-83%	-21%
CCOC(=O)c1c(NC(=S)N2CCN(C)CC2)sc(C)c1-c1ccccc1	?	1.8µM*	-3%	8%	-37%
C/C(=N\NC(=S)Nc1cccc(C)c1)c1cccc(N)c1	?	12%	14%	-24%	-2%
O=C(NCC(c1cccnc1)N1CCc2ccccc2C1)C(=O)Nc1ccc(F)cc1F (configuration not stated)	1%	?	.	.	.
COc1ccc(C)cc1S(=O)(=O)NCC(c1ccc(N(C)C)cc1)N1CCc2ccccc21 (configuration not stated)	9%	-8%	.	.	.
CCCn1c(COc2ccccc2OC)nc2ccccc21	-14%	10µM*	-11%	-6%	-26%
